Reference: the supplement of paper PMC10849652
Of roughly 7,900 targets only a part is listed; those with a hit were picked by preference. About 0.6% of all pairs of compound and target were hits. Unmarked numbers belong to inactive results.

Tests used:
Experiment in all cases: log2 fold change, soluble protein after heating vs DMSO (PISA); higher = thermal stabilisation; K562 cells, 10 uM, 30 min; active = over 0.2 and 3.5 SD of the protein, either way, in both replicates (recomputed)
[1] = compound: C#Cc1cccc(Nc2ncnc3cc(OCCOC)c(OCCOC)cc23)c1 [erlotinib]
How it was run: (§1)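 K562 cells at 2×10^6 cells/mL were given 10 μM compound for 30 min. Aliquots then went through 3 min of heating across 48°C-58°C, were pooled, and were extracted in PBS with 0.5% NP-40 at 4°C, and the supernatant after 21,000xg for 90 min was quantified by TMTpro 16plex LC-MS/MS with channel sums equalised. Thermal stability relative to control samples, from duplicates, is given as log2 fold change.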

[2] = compound: C/C(=N\NC(=O)C1=CC(=CC=C1)S(=O)(=O)N2CCOCC2)/C3=C(C=CC(=C3)Cl)O
How it was run: as §1

[3] = compound: C1=CC(=C(C=C1Cl)C2=NC3=NC=CN=C3C(=N2)NC4=CC=NC=C4)F
How it was run: as §1

[4] = compound: C1=CC(=CC=C1C2=NC3=C(N2)C=C(C=C3)C(=O)N)OC4=CC=C(C=C4)Cl
How it was run: as §1

[5] = compound: C1=CC2=C(C=CC(=C2)/C=C\3/C(=O)NC(=NCC4=CC=CS4)S3)N=C1
How it was run: as §1

[6] = compound: C1=CC2=NC=CN=C2C=C1/C=C/3\C(=O)NC(=O)S3
How it was run: as §1

[7] = compound: C1=CC=C(C=C1)C2=NC(=C(N2)C3=CC=NC=C3)C4=CC(=C(C=C4)Cl)O
How it was run: as §1

[8] = compound: C1=CC=C2C(=C1)C3=NNC4=CC=CC(=C43)C2=O
How it was run: as §1

[9] = compound: C1CCN(C1)C(=O)NC2=CC=CC(=C2)NC3=NC=C(C(=N3)NCCC4=CN=CN4)Br
How it was run: as §1

[10] = compound: C1CN(CCC1(CC2=CC=C(C=C2)Cl)N)C3=NC=NC4=C3C=CN4
How it was run: as §1

UniProt Q629K1, sequence (Q629K1 whole entry, looked up): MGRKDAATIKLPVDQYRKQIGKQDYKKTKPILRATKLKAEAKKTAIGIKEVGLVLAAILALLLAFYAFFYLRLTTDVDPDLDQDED
UniProt A6NIH7, sequence (A6NIH7 whole entry, looked up): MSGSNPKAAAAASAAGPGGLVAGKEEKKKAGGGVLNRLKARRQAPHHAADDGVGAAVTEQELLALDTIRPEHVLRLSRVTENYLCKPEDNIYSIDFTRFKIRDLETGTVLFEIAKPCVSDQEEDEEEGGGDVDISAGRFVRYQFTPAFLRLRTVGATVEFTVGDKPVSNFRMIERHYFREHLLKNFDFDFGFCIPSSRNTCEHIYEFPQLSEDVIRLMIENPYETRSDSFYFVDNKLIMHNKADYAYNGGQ
UniProt O60784, sequence (O60784 whole entry, looked up): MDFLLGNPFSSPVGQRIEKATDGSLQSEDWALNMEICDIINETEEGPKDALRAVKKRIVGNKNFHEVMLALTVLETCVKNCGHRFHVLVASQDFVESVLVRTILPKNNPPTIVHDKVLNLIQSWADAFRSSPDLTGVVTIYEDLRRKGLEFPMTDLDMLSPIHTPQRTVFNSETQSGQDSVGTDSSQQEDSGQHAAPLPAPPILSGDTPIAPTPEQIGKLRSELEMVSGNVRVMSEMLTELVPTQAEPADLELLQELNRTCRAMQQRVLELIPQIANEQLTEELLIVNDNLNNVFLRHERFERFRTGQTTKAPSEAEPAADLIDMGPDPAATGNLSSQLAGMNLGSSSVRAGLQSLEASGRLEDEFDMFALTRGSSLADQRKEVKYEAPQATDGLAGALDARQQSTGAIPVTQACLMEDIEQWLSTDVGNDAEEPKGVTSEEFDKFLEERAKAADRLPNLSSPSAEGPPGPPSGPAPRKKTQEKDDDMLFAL
UniProt Q8IWA0, sequence (Q8IWA0 whole entry, looked up): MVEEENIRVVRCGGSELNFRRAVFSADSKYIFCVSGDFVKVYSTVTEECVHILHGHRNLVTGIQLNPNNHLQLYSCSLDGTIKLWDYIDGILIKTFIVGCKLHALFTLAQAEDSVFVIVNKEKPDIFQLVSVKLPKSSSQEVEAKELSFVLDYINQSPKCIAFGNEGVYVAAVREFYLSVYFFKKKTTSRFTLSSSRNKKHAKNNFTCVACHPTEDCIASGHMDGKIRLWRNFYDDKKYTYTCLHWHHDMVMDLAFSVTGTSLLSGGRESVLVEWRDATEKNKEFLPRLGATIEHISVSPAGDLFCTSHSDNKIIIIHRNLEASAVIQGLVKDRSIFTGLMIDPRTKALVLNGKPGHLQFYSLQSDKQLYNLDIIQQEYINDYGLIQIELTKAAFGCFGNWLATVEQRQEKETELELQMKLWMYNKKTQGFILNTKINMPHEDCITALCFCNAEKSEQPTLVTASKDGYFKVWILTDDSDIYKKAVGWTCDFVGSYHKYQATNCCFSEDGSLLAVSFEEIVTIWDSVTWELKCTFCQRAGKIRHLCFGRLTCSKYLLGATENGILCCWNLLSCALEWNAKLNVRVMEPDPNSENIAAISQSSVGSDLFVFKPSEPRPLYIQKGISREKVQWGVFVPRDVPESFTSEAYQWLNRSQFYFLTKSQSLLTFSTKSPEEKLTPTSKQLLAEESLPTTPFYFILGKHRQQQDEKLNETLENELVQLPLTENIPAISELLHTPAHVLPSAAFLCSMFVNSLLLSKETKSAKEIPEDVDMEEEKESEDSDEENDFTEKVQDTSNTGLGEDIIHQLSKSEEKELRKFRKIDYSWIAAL
UniProt Q6ZVM7, sequence (Q6ZVM7 whole entry, looked up): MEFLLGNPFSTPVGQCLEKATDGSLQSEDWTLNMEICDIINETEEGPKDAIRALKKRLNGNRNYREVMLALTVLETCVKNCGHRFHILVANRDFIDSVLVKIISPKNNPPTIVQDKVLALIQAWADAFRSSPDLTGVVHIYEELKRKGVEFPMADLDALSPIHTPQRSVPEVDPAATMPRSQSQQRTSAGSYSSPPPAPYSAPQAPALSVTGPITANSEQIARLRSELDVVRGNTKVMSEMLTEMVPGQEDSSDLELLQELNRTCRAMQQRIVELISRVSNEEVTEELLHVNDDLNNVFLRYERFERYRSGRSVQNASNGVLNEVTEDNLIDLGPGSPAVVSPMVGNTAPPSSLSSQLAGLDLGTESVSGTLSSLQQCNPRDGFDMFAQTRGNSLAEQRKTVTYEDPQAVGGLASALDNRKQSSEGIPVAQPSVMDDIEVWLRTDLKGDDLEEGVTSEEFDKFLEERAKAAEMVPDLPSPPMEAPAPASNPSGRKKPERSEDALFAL
UniProt Q96DX7, sequence (Q96DX7 whole entry, looked up): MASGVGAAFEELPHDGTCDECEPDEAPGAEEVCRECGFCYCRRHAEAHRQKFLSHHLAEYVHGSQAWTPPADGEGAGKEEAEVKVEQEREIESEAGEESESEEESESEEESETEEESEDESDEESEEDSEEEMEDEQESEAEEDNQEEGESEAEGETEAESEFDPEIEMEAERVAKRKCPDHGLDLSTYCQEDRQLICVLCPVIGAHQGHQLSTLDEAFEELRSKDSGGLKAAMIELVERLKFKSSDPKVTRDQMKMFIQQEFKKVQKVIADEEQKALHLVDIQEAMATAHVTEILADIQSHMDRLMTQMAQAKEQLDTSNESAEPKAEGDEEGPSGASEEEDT
UniProt P36406, sequence (P36406 whole entry, looked up): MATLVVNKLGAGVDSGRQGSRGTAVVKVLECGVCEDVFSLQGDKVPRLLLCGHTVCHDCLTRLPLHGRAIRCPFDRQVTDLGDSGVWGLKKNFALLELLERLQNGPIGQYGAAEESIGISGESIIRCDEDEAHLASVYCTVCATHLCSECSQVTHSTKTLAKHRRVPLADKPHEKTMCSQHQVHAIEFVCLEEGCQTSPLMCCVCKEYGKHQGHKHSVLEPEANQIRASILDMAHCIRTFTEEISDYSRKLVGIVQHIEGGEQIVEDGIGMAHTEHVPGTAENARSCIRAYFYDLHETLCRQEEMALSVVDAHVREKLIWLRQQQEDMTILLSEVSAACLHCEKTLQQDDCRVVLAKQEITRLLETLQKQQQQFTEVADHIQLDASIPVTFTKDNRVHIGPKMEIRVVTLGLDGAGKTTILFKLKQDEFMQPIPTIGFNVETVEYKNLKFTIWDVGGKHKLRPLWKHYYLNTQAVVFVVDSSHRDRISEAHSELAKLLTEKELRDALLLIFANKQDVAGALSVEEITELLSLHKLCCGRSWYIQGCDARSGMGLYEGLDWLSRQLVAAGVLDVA
UniProt Q9BQB6, sequence (Q9BQB6 whole entry, looked up): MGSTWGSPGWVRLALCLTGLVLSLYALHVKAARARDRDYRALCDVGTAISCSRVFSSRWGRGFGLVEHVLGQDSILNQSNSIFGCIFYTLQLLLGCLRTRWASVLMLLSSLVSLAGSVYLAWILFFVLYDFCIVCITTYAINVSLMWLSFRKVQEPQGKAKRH
UniProt P51668, sequence (P51668 whole entry, looked up): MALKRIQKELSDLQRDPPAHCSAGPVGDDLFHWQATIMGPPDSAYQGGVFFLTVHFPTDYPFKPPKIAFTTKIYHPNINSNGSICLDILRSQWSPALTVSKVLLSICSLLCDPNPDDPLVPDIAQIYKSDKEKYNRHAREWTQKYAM
UniProt O95857, sequence (O95857 whole entry, looked up): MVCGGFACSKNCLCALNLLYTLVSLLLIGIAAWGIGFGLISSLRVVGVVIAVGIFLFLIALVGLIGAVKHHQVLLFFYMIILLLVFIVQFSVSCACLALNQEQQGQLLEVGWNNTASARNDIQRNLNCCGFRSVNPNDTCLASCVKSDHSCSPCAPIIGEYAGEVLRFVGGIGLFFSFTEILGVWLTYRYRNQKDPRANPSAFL
UniProt Q96ET8, sequence (Q96ET8 whole entry, looked up): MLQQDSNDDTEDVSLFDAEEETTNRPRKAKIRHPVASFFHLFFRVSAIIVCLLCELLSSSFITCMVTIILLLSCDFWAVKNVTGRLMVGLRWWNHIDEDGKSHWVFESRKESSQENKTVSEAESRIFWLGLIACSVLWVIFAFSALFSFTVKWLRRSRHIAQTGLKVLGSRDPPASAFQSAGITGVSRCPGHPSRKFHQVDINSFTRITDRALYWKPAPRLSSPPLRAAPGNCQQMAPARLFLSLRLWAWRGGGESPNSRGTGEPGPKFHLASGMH
UniProt Q9HCN3, sequence (Q9HCN3 whole entry, looked up): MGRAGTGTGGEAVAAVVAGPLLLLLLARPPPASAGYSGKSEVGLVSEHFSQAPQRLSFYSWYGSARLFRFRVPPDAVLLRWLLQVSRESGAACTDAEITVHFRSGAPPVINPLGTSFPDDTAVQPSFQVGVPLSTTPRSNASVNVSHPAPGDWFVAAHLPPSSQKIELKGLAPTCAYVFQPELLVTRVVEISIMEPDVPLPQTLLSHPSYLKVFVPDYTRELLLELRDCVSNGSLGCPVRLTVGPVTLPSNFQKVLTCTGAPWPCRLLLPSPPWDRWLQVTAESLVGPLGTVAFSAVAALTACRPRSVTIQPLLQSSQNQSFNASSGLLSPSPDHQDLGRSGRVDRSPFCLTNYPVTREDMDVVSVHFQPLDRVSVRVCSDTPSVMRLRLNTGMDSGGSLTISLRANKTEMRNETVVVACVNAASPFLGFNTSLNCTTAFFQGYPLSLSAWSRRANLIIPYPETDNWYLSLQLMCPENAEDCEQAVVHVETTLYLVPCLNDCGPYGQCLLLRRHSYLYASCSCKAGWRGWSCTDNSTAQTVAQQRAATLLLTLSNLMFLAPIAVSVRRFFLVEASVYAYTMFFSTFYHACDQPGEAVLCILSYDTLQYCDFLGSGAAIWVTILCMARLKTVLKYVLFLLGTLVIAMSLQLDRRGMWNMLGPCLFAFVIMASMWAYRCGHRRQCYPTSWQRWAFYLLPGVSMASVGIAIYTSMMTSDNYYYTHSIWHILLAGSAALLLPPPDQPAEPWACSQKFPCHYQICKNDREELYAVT
UniProt Q9BZM6, sequence (Q9BZM6 whole entry, looked up): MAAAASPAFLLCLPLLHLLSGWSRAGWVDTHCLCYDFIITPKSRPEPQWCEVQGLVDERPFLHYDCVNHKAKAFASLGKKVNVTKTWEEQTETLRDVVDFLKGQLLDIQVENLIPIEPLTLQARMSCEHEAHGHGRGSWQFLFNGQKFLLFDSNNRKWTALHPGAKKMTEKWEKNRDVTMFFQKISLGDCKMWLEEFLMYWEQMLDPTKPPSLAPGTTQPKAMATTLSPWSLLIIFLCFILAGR

Row | Target | log2 fold change [1] | log2 fold change [2] | log2 fold change [3] | log2 fold change [4] | log2 fold change [5] | log2 fold change [6] | log2 fold change [7] | log2 fold change [8] | log2 fold change [9] | log2 fold change [10]
1 | VPS11 (UniProt Q9H270) | -0.041 | 0.099 | 0.015 | 0.005 | 0.058 | 0.068 | 0.03 | -0.011 | 0.002 | 0.027
2 | TXNRD1 isoform 7 (UniProt Q16881) | 0.107 |  | 0.1 | -0.193 |  | 0.199 |  |  |  | 
3 | TOM1 (UniProt O60784) | 0.082 |  | 0.193 | -0.037 |  | 0.186 |  |  | 0.022 | -0.097
4 | UTP20 (UniProt O75691) | -0.082 |  | 0.053 | -0.321 |  |  |  |  | 0.061 | 0.04
5 | WDR75 (UniProt Q8IWA0) |  | -0.256 | -0.592 |  | 0.306 | 0.091 | -0.063 | 0.042 | -0.193 | 0.021
6 | TRIM23 (UniProt P36406) | 0.006 |  |  | 0.075 |  | -0.096 | 0.061 |  | -0.202 | 0.161
7 | WARS1 (UniProt G3V5U1) |  |  | -0.233 |  |  | 0.187 |  |  |  | 
8 | UBXN10 (UniProt Q96LJ8) | -0.036 |  | 0.004 | 0.048 |  | -0.068 | -0.077 |  | -0.101 | 0.128
9 | WARS1 (UniProt G3V227) |  | -0.08 | 0.018 |  | -0.159 | 0.093 |  | -0.178 | 0.098 | -0.089
10 | TXNL4B (UniProt Q9NX01) | 0.018 | 0.007 |  | -0.001 | 0.088 | 0.221 | 0.008 | 0.041 | -0.005 | -0.016
11 | VKORC1 (UniProt Q9BQB6) | 0.048 | -0.048 |  | -0.019 | 0.175 | 0.113 | 0.044 | 0.151 | -0.049 | 0.005
12 | UBIAD1 (UniProt Q9Y5Z9) | 0.101 | -0.052 |  | 0.04 | 0.194 | -0.036 | 0.259 | 0.297 (active) | 0 | 0.094
13 | WARS1 (UniProt G3V277) | 0.183 | -0.032 |  | -0.076 | 0.25 | 0.036 |  | -0.014 | 0.141 | -0.008
14 | UBE2D1 (UniProt P51668) | 0.098 | 0.071 |  | 0.068 | 0.057 | 0.023 | 0.01 | -0.096 | 0.022 | -0.162
15 | TSPAN13 (UniProt O95857) | 0.017 |  | -0.058 | 0.061 |  | 0.075 | -0.02 |  | 0.065 | 0.143
16 | TMEM184C (UniProt Q9NVA4) |  | 0.04 | -0.055 |  | -0.05 | -0.027 | -0.047 | -0.009 | -0.092 | -0.059
17 | WARS1 (UniProt G3V3P2) |  |  |  |  |  | 0.155 |  |  |  | 
18 | U2AF1L5 (UniProt P0DN76) | 1.29 (active) | 0.031 |  | 0.022 | -0.159 | 0.096 |  | -0.005 | 0.153 | -0.207
19 | UNC119B (UniProt A6NIH7) | 0 | 0.124 |  | 0.316 | 0.031 | 0.001 | 0.472 (active) | 0.005 | -0.012 | 0.454 (active)

Row | Target | log2 fold change [1] | log2 fold change [2] | log2 fold change [3] | log2 fold change [4] | log2 fold change [5] | log2 fold change [6] | log2 fold change [7] | log2 fold change [8] | log2 fold change [9] | log2 fold change [10]
20 | UBE3B (UniProt Q7Z3V4) |  | 0.018 | 0.08 |  | 0.121 | 0.135 | 0.064 | -0.043 | 0.395 | 0.16
21 | ULBP1 (UniProt Q9BZM6) | -0.017 | 0.011 | 0.231 | 0.044 | 0.021 |  | -0.083 | 0.037 | -0.073 | 0.078
22 | TRIM44 (UniProt Q96DX7) | 0.022 | 0.1 |  | 0.025 | 0.028 | 0.087 | -0.061 | -0.037 | -0.023 | -0.014
23 | UBXN8 (UniProt O00124) |  | 0.056 | 0.147 |  | 0.141 | -0.41 | -0.149 | -0.036 | 0.167 | -0.019
24 | WDR46, A0A0G2JJL1 | -0.273 |  | -0.741 | -0.011 |  | 0.027 |  |  | 0.279 | 0.114
25 | XAB2 (UniProt Q9HCS7) |  |  | -0.223 |  |  |  | 0.075 |  |  | 
26 | USP48 (UniProt Q86UV5) | 0.228 |  |  | -0.112 |  | 0.007 |  |  |  | 
27 | TOM1L2 (UniProt Q6ZVM7) | -0.048 | 0.06 | 0.043 | 0.013 | 0.025 |  |  | -0.026 |  | 
28 | TVP23C (UniProt Q96ET8) | -0.025 | 0.053 |  | -0.021 | 0.062 |  |  | -0.098 | 0.066 | -0.031
29 | TUBA4A (UniProt C9JJQ8) |  |  |  |  |  | 0.004 |  |  | 0.142 | -0.036
30 | TRIQK (UniProt Q629K1) |  |  | -0.023 |  |  | 0.046 | -0.077 |  | -0.003 | 0.097
31 | TRIM5 (UniProt Q9C035) | -0.061 | 0.075 | 0.111 | 0.162 | 0.012 |  | -0.182 | 0.019 | -0.077 | -0.01
32 | UBAP2L (UniProt F8W726) | 0.019 |  |  | 0.004 |  | -0.019 |  |  | 0 | 0.124
33 | TRPT1 isoform 4 (UniProt Q86TN4) | 0.021 | 0.065 |  | -0.08 | 0.021 |  | 0.043 | -0.062 |  | 
34 | TMEM8A (UniProt Q9HCN3) | 0.046 |  |  | -0.001 |  | 0.02 | 0.124 |  | -0.014 | 0.011
35 | TTC26 |  |  |  |  |  | 0.001 | -0.005 |  | 0.09 | -0.062
36 | WARS1 (UniProt G3V339) |  |  | -0.023 |  |  |  |  |  |  | 
37 | TUT4 (UniProt Q5TAX3) | 0.077 |  | -0.231 | 0.005 |  | -0.011 | 0.08 |  | -0.015 | -0.129
38 | WDR4 isoform 3 (UniProt P57081) |  |  | -0.144 |  |  | 0.045 |  |  |  | 
